Data as given in PubChem BioAssay (NCI).
Compounds without any hit were thinned out: in the full panel of roughly 83,000, 20% have a hit.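 Growth was measured after 48 h exposure to one concentration of compound in 96-well plates. Values under 10 count as active.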 Active and inactive are the calls of the source.

What was measured:
Assay in all cases: NCI-60 one-dose screen, 48 h (100 = growth as untreated, 0 = no growth, -100 = all killed)
Conditions in all cases: 10 µM unless noted
DU-145 prostate = tested on: DU-145 prostate
K-562 leukemia = tested on: K-562 leukemia
MDA-MB-231 breast = tested on: MDA-MB-231 breast
RXF 393 renal = tested on: RXF 393 renal
SF-268 CNS = tested on: SF-268 CNS
SF-295 CNS = tested on: SF-295 CNS
SF-539 CNS = tested on: SF-539 CNS
UACC-257 melanoma = tested on: UACC-257 melanoma
M14 melanoma = tested on: M14 melanoma
HCT-15 colon = tested on: HCT-15 colon
HT29 colon = tested on: HT29 colon
SNB-75 CNS = tested on: SNB-75 CNS
SNB-19 CNS = tested on: SNB-19 CNS
U251 CNS = tested on: U251 CNS
PC-3 prostate = tested on: PC-3 prostate
SK-MEL-5 melanoma = tested on: SK-MEL-5 melanoma
UACC-62 melanoma = tested on: UACC-62 melanoma
LOX IMVI melanoma = tested on: LOX IMVI melanoma
SK-MEL-28 melanoma = tested on: SK-MEL-28 melanoma
MALME-3M melanoma = tested on: MALME-3M melanoma

Measured: growth

CC1(C)N=C(N)N=C(N)N1c1cccc(CN)c1
inactive: DU-145 prostate 109% | K-562 leukemia 116% | MDA-MB-231 breast 98.8% | RXF 393 renal 103% | SF-268 CNS 101% | SF-295 CNS 94.7% | SF-539 CNS 99.3% | UACC-257 melanoma 86.5% | M14 melanoma 96.7% | HCT-15 colon 97.8% | HT29 colon 95.7% | SNB-75 CNS 73.6% | SNB-19 CNS 100% | U251 CNS 98.9% | PC-3 prostate 87.3% | SK-MEL-5 melanoma 109% | UACC-62 melanoma 95.9% | LOX IMVI melanoma 89.2% | SK-MEL-28 melanoma 106%

COc1ccc(-n2sc(=O)n(Cc3ccc(COC(=O)C(C)c4ccc(CC(C)C)cc4)cc3)c2=O)cc1 (stereo not given)
active: K-562 leukemia -11.6% | MALME-3M melanoma -49.4% | LOX IMVI melanoma -75.9%
inactive: DU-145 prostate 43.9% | MDA-MB-231 breast 62.4% | SF-268 CNS 71.9% | SF-295 CNS 97.2% | SF-539 CNS 26.8% | UACC-257 melanoma 54.9% | HCT-15 colon 36.3% | HT29 colon 22% | SNB-75 CNS 46.7% | SNB-19 CNS 80.5% | U251 CNS 75.3% | PC-3 prostate 61.7% | SK-MEL-28 melanoma 52.8%

C=CCO[C@H]1CO[C@H]2[C@@H]1OC[C@@H]2Oc1ccc(Nc2ccnc(Nc3ccc(O[C@H]4CO[C@H]5[C@@H]4OC[C@@H]5OCC=C)c(Cl)c3)n2)cc1Cl
active: DU-145 prostate -50.2% | K-562 leukemia -32.4% | MALME-3M melanoma -95.8% | MDA-MB-231 breast -92.8% | SF-268 CNS -61.6% | SF-295 CNS -77.8% | SF-539 CNS -87.5% | HCT-15 colon -78.5% | HT29 colon -5.18% | SNB-19 CNS -90.3% | U251 CNS -59.5% | UACC-62 melanoma -92.2% | LOX IMVI melanoma -95% | SK-MEL-28 melanoma -80.3%
inactive: UACC-257 melanoma 107% | PC-3 prostate 14%

COc1cc2oc(-c3cccc(C(=O)Nc4ccc(C#N)cc4)c3)cc(=O)c2c(O)c1OC
inactive: DU-145 prostate 34.2% | K-562 leukemia 66.4% | MALME-3M melanoma 47.7% | RXF 393 renal 102% | SF-268 CNS 50% | SF-295 CNS 36.8% | SF-539 CNS 82.4% | UACC-257 melanoma 88.9% | HCT-15 colon 75% | HT29 colon 53.9% | SNB-19 CNS 44% | U251 CNS 61.3% | SK-MEL-5 melanoma 70.3% | UACC-62 melanoma 41.5% | LOX IMVI melanoma 55.7% | SK-MEL-28 melanoma 32.8%
active: PC-3 prostate 7.86%

O=C1c2ccccc2C(=O)c2cc(Cn3cc[n+](Cc4ccc5ccccc5c4)c3)ccc21
inactive: DU-145 prostate 115% | K-562 leukemia 32.5% | MALME-3M melanoma 66.5% | MDA-MB-231 breast 81.4% | SF-268 CNS 72.5% | SF-295 CNS 94.9% | SF-539 CNS 84.1% | UACC-257 melanoma 56.1% | HCT-15 colon 98.1% | SNB-75 CNS 62.8% | SNB-19 CNS 79.5% | U251 CNS 85.8% | PC-3 prostate 38.8% | SK-MEL-5 melanoma 68.3% | UACC-62 melanoma 61.1% | LOX IMVI melanoma 94.9% | SK-MEL-28 melanoma 94.5%

O=C(c1ccccc1)c1ccc(Cl)c([N+](=O)[O-])c1
active: K-562 leukemia 7.38%
inactive: DU-145 prostate 75.4% | MDA-MB-231 breast 114% | RXF 393 renal 104% | SF-268 CNS 88.6% | SF-295 CNS 99% | SF-539 CNS 97.9% | UACC-257 melanoma 87.6% | M14 melanoma 94.6% | HCT-15 colon 90% | HT29 colon 83% | SNB-75 CNS 87.7% | SNB-19 CNS 98.5% | U251 CNS 97.1% | PC-3 prostate 90.2% | SK-MEL-5 melanoma 101% | UACC-62 melanoma 93.2% | LOX IMVI melanoma 37.1% | SK-MEL-28 melanoma 96.8%

O=C1CSC(c2ccccc2Cl)N1c1nnc(Cn2cnnc2)o1 (stereo not given)
inactive: DU-145 prostate 104% | MALME-3M melanoma 28.9% | MDA-MB-231 breast 68.6% | SF-268 CNS 94.7% | SF-539 CNS 39.7% | M14 melanoma 20.4% | HCT-15 colon 27.6% | HT29 colon 22.2% | SNB-75 CNS 50.2% | SNB-19 CNS 64.5% | U251 CNS 32.7% | PC-3 prostate 71.2% | SK-MEL-5 melanoma 23.7% | UACC-62 melanoma 38.6% | LOX IMVI melanoma 62.5% | SK-MEL-28 melanoma 58.7%
active: K-562 leukemia 8.59% | SF-295 CNS -32.6%

Cn1cc(-c2ccc3ncc(-c4ccc(CC(=O)Nc5cc(C(C)(C)C)nn5C)cc4)cc3c2)cn1
inactive: DU-145 prostate 18.1% [30 µM] | MDA-MB-231 breast 36% [30 µM] | SF-268 CNS 25.3% [30 µM] | SF-295 CNS 12.2% [30 µM] | SF-539 CNS 19.3% [30 µM] | HT29 colon 36.5% [30 µM] | SNB-75 CNS 22% [30 µM] | SNB-19 CNS 41.9% [30 µM] | U251 CNS 35% [30 µM] | SK-MEL-28 melanoma 14.5% [30 µM]
active: K-562 leukemia 7% [30 µM] | MALME-3M melanoma -0.381% [30 µM] | UACC-257 melanoma 7.37% [30 µM] | HCT-15 colon 7.79% [30 µM] | PC-3 prostate 5.27% [30 µM] | LOX IMVI melanoma -18.4% [30 µM]

COC(=O)[C@]12CC[C@@H](C)[C@H](C)[C@@H]1C1=CC[C@@H]3[C@@]4(C)C(C=O)=C[C@@](C)(CO)C4=CC[C@@]3(C)[C@]1(C)CC2
active: HCT-15 colon 9.41%
inactive: DU-145 prostate 39.9% | K-562 leukemia 16.4% | MALME-3M melanoma 60.1% | MDA-MB-231 breast 53.2% | SF-268 CNS 48.3% | SF-295 CNS 24.9% | SF-539 CNS 29.8% | M14 melanoma 28.5% | HT29 colon 14.5% | SNB-75 CNS 62.6% | SNB-19 CNS 39.4% | U251 CNS 23.4% | PC-3 prostate 16.2% | SK-MEL-5 melanoma 35.2% | LOX IMVI melanoma 26.1% | SK-MEL-28 melanoma 26.9%
